Measured values published in PubChem BioAssay AID2355 (The Scripps Research Institute Molecular Screening Center, 2010).
The other results are listed elsewhere or left out. Activity calls are given as the source filed them. Cut-off read from the data, not from the text of the source: active = inhibition above about 16%; inactive = the rest.

target: Serine/threonine-protein phosphatase PP1-alpha catalytic subunit (Homo sapiens) (UniProt P62136); experiment: PP1 phosphatase inhibitors, counter-screen for PP5 inhibitor project, biochemical, fluorescence, triplicate (AID 2355); settings: PP1 enzyme, fluorescent phosphatase substrate; at 6.7 µM; active compounds read high
Sequence (P62136 whole entry, looked up): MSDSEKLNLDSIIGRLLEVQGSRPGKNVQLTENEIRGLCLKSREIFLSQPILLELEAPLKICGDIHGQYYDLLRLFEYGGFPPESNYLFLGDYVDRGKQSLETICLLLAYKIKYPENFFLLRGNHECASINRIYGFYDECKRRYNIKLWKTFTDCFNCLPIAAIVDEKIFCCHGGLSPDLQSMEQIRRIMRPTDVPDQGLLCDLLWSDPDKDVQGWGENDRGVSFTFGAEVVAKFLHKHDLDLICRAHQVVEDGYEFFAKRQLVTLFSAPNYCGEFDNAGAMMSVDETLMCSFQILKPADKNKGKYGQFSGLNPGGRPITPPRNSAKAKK

Row | SMILES | inhibition
1 | C[C@@]12C(=O)N(c3cccc(Br)c3)C(=O)N1[C@H](c1ccc(Cl)cc1)[C@@H]1C(=O)N(C3CCCCC3)C(=O)[C@@H]12 | 6.16% (inactive)
2 | Cc1sc(NC(=O)C2C3CCC(O3)C2C(=O)O)c(C(=O)OC(C)C)c1-c1ccc(Cl)cc1 (centres undefined) | 9.97% (inactive)
3 | CCOC(=O)Nc1ccc2c(c1)N(C(=O)CN1CCN3CCCC3C1)c1ccccc1CC2 (centres undefined) | -7% (inactive)
4 | O=C(C1=C[C@H](c2ccc(C(F)(F)F)cc2)C[C@H](OCc2ccc(CO)cc2)O1)N1CCN(Cc2ccccc2)CC1 | 3.55% (inactive)
5 | COc1cc(C(F)(F)F)c(C(=O)N(C)c2ccc(Cl)cc2)cn1 | 0.28% (inactive)
6 | O=[N+]([O-])c1cccc2ncccc12 | -2.99% (inactive)
7 | Cc1nc(NC(CC(C)C)C(=O)O)c2nc(C)oc2n1 (centres undefined) | -4.44% (inactive)
8 | COc1cc(/C=C2/SC(=S)N(Cc3ccccc3)C2=O)cc(OC)c1O | 2.23% (inactive)
9 | Cc1nnc(SCc2nc3ccccc3nc2C)s1 | -2.74% (inactive)
10 | O=c1ccc2c(-c3ccccc3S(=O)(=O)O)c3ccc(O)c(O)c3oc-2c1O | 5.34% (inactive)
11 | COc1ccc(OC)c(C(=O)c2ccc(C(=O)O)cc2)c1 | -5.81% (inactive)
12 | CNC(=S)NNC(=O)c1oc2nc(-c3ccccc3)cc(-c3ccco3)c2c1N | -1.11% (inactive)
13 | N#Cc1c(N2CCCCC2)nc(N)c2c(N)nc(SCC(=O)O)cc12 | 3.99% (inactive)
14 | CN(c1ccccc1)S(=O)(=O)c1ccc(NC(=O)COc2ccccc2)cc1 | 3.34% (inactive)
